For 40 compounds, Potency results are on record in PubChem BioAssay (NCATS).

Each structure is given as a SMILES string. Records with an inconclusive call do not appear. Entries that show only a call come without a potency. Calls of active or inactive are those of the source. Calls come from the whole dose curve; as a rule, active = well fitted inhibition curve with a large enough effect; inconclusive = small, poorly fitted or top-dose-only effect; inactive = no such curve, though single readings can be large or run the other way.
Potency is the fitted concentration of half-maximal effect.

This assay deals with Cytochrome P450 3A4 (Homo sapiens) (UniProt P08684). Nature of the assay: qHTS Assay for Inhibitors and Substrates of Cytochrome P450 3A4 (AID 884). Note: nearly all actives have a fitted effect of over 50% in size. As to conditions: recombinant CYP3A4, Luciferin-PPXE luminescence; series mostly up to 57.1 µM. The method, then: NIH Molecular Libraries Screening Centers Network [MLSCN]
Chain of Cytochrome P450 3A4 (Homo sapiens) (P08684 whole entry, looked up): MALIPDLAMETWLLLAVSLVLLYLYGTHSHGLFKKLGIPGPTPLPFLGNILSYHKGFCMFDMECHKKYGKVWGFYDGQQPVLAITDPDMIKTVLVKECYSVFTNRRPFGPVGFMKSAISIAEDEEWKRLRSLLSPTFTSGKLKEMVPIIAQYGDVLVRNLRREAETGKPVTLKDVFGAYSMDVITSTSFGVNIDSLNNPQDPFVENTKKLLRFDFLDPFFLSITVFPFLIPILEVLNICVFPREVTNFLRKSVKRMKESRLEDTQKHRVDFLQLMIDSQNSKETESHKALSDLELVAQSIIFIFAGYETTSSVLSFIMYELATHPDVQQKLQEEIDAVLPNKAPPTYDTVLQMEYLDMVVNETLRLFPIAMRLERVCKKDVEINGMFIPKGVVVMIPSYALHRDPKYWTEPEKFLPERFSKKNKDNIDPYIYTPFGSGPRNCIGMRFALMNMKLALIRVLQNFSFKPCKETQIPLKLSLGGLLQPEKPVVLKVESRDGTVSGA
NIH Chemical Genomics Center [NCGC]
The P450 gene superfamily is involved in the metabolism and clearance of xenobiotics. This assay used human CYP3A4 to measure the dealkylation of luciferin-6' phenylpiperazinylyl (Luciferin-PPXE; […]) to luciferin. The luciferin is then measured by luminescence after the addition of a luciferase detection reagent. Luciferin-PPXE concentration in the assay was equal to its KM for CYP3A4. Inhibitors and some substrates limit the production of luciferin, and decrease measured luminescence.
NCGC Assay Protocol Summary:
Two uL of enzyme and substrate mix (final concentrations: 20nM CYP3A4, 25uM Luciferin-PPXE, 200mM KPO4) were dispensed into a white, solid bottom 1536-well microtiter plate. 23nL of compound was transferred by a pin tool. The plate was incubated at RT for 10 min. Two uL of an NADPH regeneration solution (Promega supplied reagent) was dispensed and the reaction was allowed to continue for 60 min at RT. Then the reaction was stopped by reconstituted luciferin detection buffer. After another 20 min of incubation the plate was read on the ViewLux (Perkin Elmer) at 60 sec exposure and 2x2 binning. This protocol was carried out with Promega-Glo reagents and further information can be found at http://www.promega.com/tbs/tb325/tb325.pdf. Data were normalized to the to AC100 inhibition (57 uM ketoconazole).
Keywords: P450, CYP3A4, Luciferase, MLSMR, MLSCN, NIH Roadmap, qHTS, NCGC
(In general: Quantitative high-throughput screening tests each substance at several concentrations.)
`Brc1ccccc1`: the Potency result was “inactive”.

Consider `C[C@]12CCC3C(C=CC4=CC(=O)CC[C@]43C)C1CC[C@]2(O)CCC(=O)O` (stereo not given in full), for which the Potency entry is “inactive”.

Regarding `Oc1ccc(Cl)cc1Cl`, the Potency entry is “inactive”.

In the case of `CC1=CCCC2C1(C)CCC(C)C2(C)CC/C(C)=C/C[n+]1cn(C)c2c(N)ncnc21` (stereo not given), the Potency is 31.6 µM (active).

Consider `C1CCC2CCCCC2C1` (stereo not given), for which the Potency result was “inactive”.

Turning to `COc1cc(OC)c2c(c1)OC(c1ccc(OC)c(OC)c1)C(O)C2` (stereo not given), the Potency entry is “inactive”.

Turning to `O=C=NC1CCCCC1`, the Potency entry is “inactive”.

For `CC1CC2CC(=O)C3CCCN4CCCC2[C@]34C1` (stereo not given in full), the Potency entry is “inactive”.

In the case of `CC1=NCCc2c1[nH]c1cc(O)ccc21`, the Potency result was “inactive”.

As to `CN1CC[C@@]2(C)c3cc(O)ccc3N(C)[C@@H]12`, the Potency result is “inactive”.

`Cc1cccc([N+](=O)[O-])c1`: the Potency entry was “inactive”.

With `CCC(C)C(=O)O[C@@H]1C[C@@]2(C)C(c3ccoc3)OC(=O)CC23OC2(C)O[C@@]14[C@@]1(C)C(CC(=O)OC)C5(C)CC1(O)C(O)(C5OC(=O)C1(C)OC1C)C(OC(C)=O)[C@@]34O2` (stereo not given in full), the Potency was 1 µM (active).

As to `COc1cc2c(c(OC)c1OC)-c1ccc(O)c(=O)cc1C(NC(C)=O)CC2` (stereo not given), the Potency entry was “inactive”.

As to `Clc1cc(Cl)c(-c2cc(Cl)c(Cl)cc2Cl)cc1Cl`, the Potency result is “inactive”.

Turning to `CC1O[C@@H](OC2CC(O)[C@@]3(CO)C4C(O)C[C@@]5(C)C(C6=CC(=O)OC6)CC[C@]5(O)C4CC[C@]3(O)C2)C(O)C(O)C1O` (stereo not given in full), the Potency result is “inactive”.

For `CNC1[C@@H](O)C(OC2C(N)C[C@H](N)[C@@H](O[C@@H]3OC(C(C)O)C(O)C(O)C3N)C2O)OC[C@]1(C)O` (stereo not given in full), the Potency is 20 µM (active).

With `C[C@]12CC[C@H]3[C@@H](CCC4=CC(=O)CC[C@@]43C)[C@@H]1CC[C@@H]2O`, the Potency result is “inactive”.

For the compound `CC(C)(C)OO`, the Potency entry was “inactive”.

Take `CNC(C)C(O)c1ccccc1` (stereo not given): the Potency entry was “inactive”.

For the compound `CC1O[C@@H](OC2CC[C@@]3(C=O)C4CC[C@]5(C)C(C6=CC(=O)OC6)CC[C@@]5(O)C4CC[C@]3(O)C2)C(O)C(O)C1O` (stereo not given in full), the Potency result is “inactive”.

For the compound `C[N+]1(C)C2CC(OC(=O)C(CO)c3ccccc3)CC1C1OC12` (stereo not given), the Potency entry is “inactive”.

Regarding `O=C(O)c1nn(Cc2ccc(Cl)c(Cl)c2)c2ccccc12`, the Potency result was “inactive”.

As to `CCOc1ccc2c(c1)C(C)=CC(C)(C)N2`, the Potency is 15.8 µM (active).

On to `O=C(Cl)/C=C/C(=O)Cl`, for which the Potency entry is “inactive”.

As to `COC1CC(OC2CC[C@@]3(C=O)C4CC[C@]5(C)C(C6=CC(=O)OC6)CC[C@@]5(O)C4CC[C@]3(O)C2)OC(C)C1O` (stereo not given in full), the Potency entry was “inactive”.

On to `C=C1C/C(=C/C)C(=O)O[C@@H]2CCN3CC=C(COC(=O)[C@]1(C)O)[C@@H]23`, for which the Potency was 15.8 µM (active).

In the case of `O=C1C(Cl)=C(Cl)C(=O)C(Cl)=C1Cl`, the Potency is 2 µM (active).

For `CCCCCCC(C)OC(=O)COc1ccc(Cl)cc1Cl` (stereo not given), the Potency result was “inactive”.

With `O=C1CCCC2C3CC(CN12)C1CCCCN1C3` (stereo not given), the Potency entry was “inactive”.

Turning to `CCCC(=O)Cl`, the Potency result was “inactive”.

In the case of `O=C(O)CCC1NCC2CC1CN1CCCCC21` (stereo not given), the Potency result is “inactive”.

Consider `CC(=O)O[C@H]1CC[C@@]2(C)C(=CC[C@@H]3[C@H]2CC[C@]2(C)C(=O)CC[C@H]32)C1`, for which the Potency entry was “inactive”.

`C[C@@]12CCC(=O)C[C@@H]1CC[C@@H]1[C@@H]2CC[C@]2(C)C(=O)CC[C@@H]12`: the Potency entry was “inactive”.

On to `CCOc1ccc(N)cc1`, for which the Potency entry is “inactive”.

Consider `CNC(=O)Oc1cccc2c1OC(C)(C)C2`, for which the Potency result is “inactive”.

On to `COC(=O)NC(=S)Nc1ccccc1NC(=S)NC(=O)OC`, for which the Potency entry was “inactive”.

Regarding `Nc1ccc(Br)cc1`, the Potency result was “inactive”.

As to `CCNc1nc(Cl)nc(NC(C)C)n1`, the Potency entry was “inactive”.

For the compound `O=C(Oc1ccccc1)N1CCC2(CCN(Cc3ccccc3)CC2)CC1`, the Potency entry is “inactive”.

`O=c1cccc2n1CC1CC2CN2CCCCC12` (stereo not given): the Potency entry is “inactive”.
